In PubChem BioAssay AID488890 (Southern Research Specialized Biocontainment Screening …, 2010):
Out of some 320,000 compounds screened, about 1,300 (0.41%) were called active. Another 3% or so got no clear call; they are omitted. How the calls were made is not given here. These entries were drawn from the full list. Potency and affinity values are given separately.

Assay: growth inhibition of non-replicating M. tuberculosis (AID 488890);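 further: plate controls were DMSO cells for no effect and high antibiotic wells for full effect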
Conditions: Mycobacterium tuberculosis non-replicating, at 25 µM, stronger effect = higher value

Row | Compound | inhibition [%]
1 | Cc1cc(OCC(=O)N[C@@H](Cc2c[nH]c3ccccc23)C(=O)O)c2c(C)c(C)c(=O)oc2c1 | 5.84
2 | O=C(CN1C(=O)C(=O)c2ccccc21)c1ccccc1 | 27
3 | COc1ccc(-n2c(-c3ccccc3)cc3c2CCCC3=O)cc1 | 17.2
4 | CCCCCCNc1nc(OC)nc(N2CC3CC(C2)c2cccc(=O)n2C3)n1 (configuration not stated) | 3.85
5 | COc1ccc(-c2ccc(OC)cc2)cc1 | 10.9
6 | COc1ccc(O)cc1 | -8.51
7 | COC(=O)c1ccc(COc2ccc(/C=N/O)cc2)o1 | 29.5
8 | CCc1ccc(OCc2ccc(C(=O)OC)o2)cc1 | 72.2
9 | COc1ccc(-n2cnc3cc(C(=O)N4CCOCC4)ccc32)cc1 | -8.02
10 | O=C(NC(Cc1ccccc1)C(=O)O)NC12CC3CC(CC(C3)C1)C2 (configuration not stated) | -6.43
11 | CCN(CC)CCn1c(=S)[nH]c2cc(C(=O)NCc3ccccc3Cl)ccc2c1=O | 35
12 | Cc1ccc(C2C(C#N)=C(N)Oc3n[nH]c(-c4cccnc4)c32)o1 (configuration not stated) | -0.74
13 | N#CC1=C(N)Oc2n[nH]c(-c3ccccc3)c2C1c1cccnc1 (configuration not stated) | 9.98
14 | O=C(OCC(=O)c1cccc2ccccc12)c1ccc(CO)cc1 | 60
15 | CCCN(CCC)c1nc2ccccc2n2c(C)nnc12 | 17.5
16 | O=C(N/N=C\c1c(O)ccc2ccccc12)c1ccc(Cn2cccn2)o1 | -4.74
17 | O=C(N/N=C\c1c(O)ccc2ccccc12)c1ccc(O)cc1 | 27.8
18 | CSc1cccc(CN2CCC(Oc3ccc(C(=O)N4CCCCC4)cc3)CC2)c1 | 64.2
19 | CCOC(=O)c1c(NC(=O)CSc2nc3cc(Cl)ccc3s2)sc(C(C)=O)c1C | 2.44
20 | Cc1ccc(/C=N/NC(=O)c2nnn(-c3nonc3N)c2CN(C)C)o1 | -3.62
21 | NC(=O)COc1c(-c2ccc(Br)o2)oc2ccccc2c1=O | -1.98
22 | O=C(Oc1c(-c2ccccc2)oc2ccccc2c1=O)c1ccccc1 | 26.1
23 | N#Cc1c(OCC(=O)c2ccccc2)nc2c(c1-c1ccco1)CCc1ccccc1-2 | -14.7
24 | NC(=O)Cc1nc(-c2ccc(F)cc2)cs1 | 8.71
25 | O=C(CNc1cccc2ccccc12)c1ccc([N+](=O)[O-])cc1 | 73.1

Row | Compound | inhibition [%]
26 | Cc1ccc(NCC(=O)c2ccc([N+](=O)[O-])cc2)cc1 | 68
27 | Cc1ccc(C(=O)CNc2cccc([N+](=O)[O-])c2)cc1 | 11.3
28 | O=C(NC(=S)Nc1cccc(F)c1)c1cccc([N+](=O)[O-])c1 | 74
29 | CCOC(=O)C1=C(C)N(CCCC(=O)O)C(=O)NC1c1ccccc1Cl (configuration not stated) | 0.44
30 | CCOC(=O)C(C)/C(C)=N\Nc1ccc([N+](=O)[O-])cc1[N+](=O)[O-] (configuration not stated) | -5.18
31 | CCCC1CC(c2csc(N)n2)CCO1 (configuration not stated) | -0.79
32 | COc1ccc(OC)c(/C=C/C(=O)Oc2ccc(C(C)=O)cc2)c1 | 64.2
33 | O=C(Cn1c(SCC(=O)N2CCCc3ccccc32)nc2ccccc21)N1CCCC1 | -11.8
34 | O=C(NNC(=O)c1ccc(Br)cc1)c1ccncc1 | 41.7
35 | O=C(NNC(=O)C1CCC1)c1ccc(Br)cc1 | 3.14
36 | C/C(NC1CCCCC1)=C(/C#N)C(=O)NCCN1CCOCC1 | 1.64
37 | O=[N+]([O-])c1cnc(Nc2ccccc2)nc1Nc1ccccc1 | 0.51
38 | CC(=O)OCC(=O)Nc1ccc([N+](=O)[O-])cc1Cl | -21.2
39 | Cc1cc(O)c(NC(=O)c2cc([N+](=O)[O-])ccc2Cl)cc1C | 32.1
40 | CN(C)C(=O)Oc1ccc2ccccc2c1Cl | 5.7
41 | O=C(CSc1ccccc1F)NCCN1C(=O)CSC1=O | -0.52
42 | O=C(O)CN1C(c2ccccc2)=Nc2ccc(Br)cc2C1c1ccccc1 (configuration not stated) | -0.36
43 | O=C(O)c1cc2c(ccc3ccccc32)oc1=O | -4.26
44 | CCOC(=O)c1cc2c(ccc3ccccc32)oc1=O | 74.5
45 | Cc1cccc(OCC(=O)NCC(C)(C)N2CCOCC2)c1 | 5.72
46 | CCOC(=O)N1CCC(c2[nH][nH]c(=O)c2C)CC1 | -7.47
47 | CCCCn1c(=O)c(CCC(=O)OCC(=O)NC(C)c2ccccc2)nc2ccccc21 (configuration not stated) | 55.8
48 | Cc1cccc(-n2c(/C=C/c3ccc([N+](=O)[O-])o3)nc3ccccc3c2=O)c1 | 28.4
49 | Cn1c(/C=C/c2ccccc2[N+](=O)[O-])nc2ccccc2c1=O | -6.23
50 | Cc1cc(=O)oc(C)c1C(=O)OCC(=O)c1ccc(Cl)cc1 | 72.7

Row | Compound | inhibition [%]
51 | O=C(NCCCN1CCOCC1)c1cc2ccccc2o1 | -15.4
52 | Cc1ccc(C2=C(O)c3ccccc3C(=O)C2=O)cc1 | 71.2
53 | O=C1C(c2ccncc2)=C(O)c2ccccc21 | 26.2
54 | Cc1cccc(NC(=S)N2CCN(c3cc(C)ccc3C)CC2)c1 | -5.31
55 | O=c1[nH]c2ccccc2nc1-c1ccccc1 | -4.14
56 | O=c1[nH]c2ccccc2nc1-c1ccc(Cl)cc1 | -0.23
57 | CN(C)CC/C=C1/c2ccccc2Sc2ccc(Cl)cc21 | 75.6
58 | CN(C)CC/C=C1/c2cc(F)ccc2Sc2ccc(Cl)cc21 | 79.7
59 | Cc1ccc(OCC(=O)N/N=C2/SCC(=O)N2Cc2ccccc2)cc1 | 29.3
60 | CC(CN1CCN(C/C=C/c2ccccc2)CC1)c1ccccc1 (configuration not stated) | 2.29
61 | COC(CNC(=O)c1coc2nc3ccccc3nc12)OC | 5.54
62 | COC(CNC(=O)c1cccnc1)OC | -3.72
63 | COc1ccc(Cl)cc1NC(=O)CN(C)C(=O)C12CC3CC(CC(Cl)(C3)C1)C2 | 41.4
64 | COc1cccc(NC(=O)CCC(=O)NCc2ccco2)c1 | -7.17
65 | CCOc1ccc(C(=O)NCc2cccs2)cc1 | 44.9
66 | O=C1c2ccccc2C(=O)N1c1cc([N+](=O)[O-])ccn1 | 4.94
67 | O=C1c2cccc3c([N+](=O)[O-])ccc(c23)C(=O)N1CCc1ccccn1 | 33.7
68 | O=C1c2ccc([N+](=O)[O-])cc2C(=O)N1c1ccc(Cl)cn1 | -16.1
69 | CC(=O)Nc1cccc2c1C(=O)N(c1ccc(OC(C)=O)cc1)C2=O | 19
70 | Cc1ccc(C(=O)O)cc1N1C(=O)c2cccc3c([N+](=O)[O-])ccc(c23)C1=O | 3.01
71 | O=C1c2ccccc2C(=O)N1c1ccc(Cl)cn1 | 7.35
72 | O=C1c2cccc3cccc(c23)C(=O)N1c1ccccn1 | -12.3
73 | Cc1ccc(N2C(=O)c3cccc4c([N+](=O)[O-])ccc(c34)C2=O)c2cccnc12 | 7.23
74 | COc1ccc(CCN(C)C(=O)CSc2nnc(-c3ccco3)o2)cc1OC | -6.6
75 | C=CCn1c(SCC(=O)Nc2ccc(NC(=O)c3ccco3)c(OC)c2)nnc1-c1ccncc1 | 13.9

Row | Compound | inhibition [%]
76 | Cc1ccccc1OCC(=O)NCCCNC(=O)c1cccnc1 | -5.91
77 | COc1cccc(-c2nnc(-c3ccco3)o2)c1 | 65.8
78 | Cc1ccccc1Oc1ncnc(N)c1[N+](=O)[O-] | 6.54
79 | Cc1cccc(Oc2ncnc(N)c2[N+](=O)[O-])c1C | 29.9
80 | Cc1ccccc1C(=O)NCC(=O)OCCCOC(=O)CNC(=O)c1ccccc1C | -9.69
81 | O=C1CN(C(=O)CNCc2ccccc2Cl)c2ccccc2N1 | 9.45
82 | Cc1ccc(-c2cc(-c3ccc(F)cc3)n[nH]2)c(O)c1 | -3.72
83 | CN(C)CCOC(=O)/C(=C/c1cn(C)c2ccccc12)NC(=O)c1ccccc1 | -4.57
84 | Cc1ccc(S(=O)(=O)CCC(=O)OCC(=O)c2ccc(C)c(C)c2)cc1 | 73.6
85 | Cc1ccc(C(=O)CCS(=O)(=O)c2ccc(F)cc2)cc1 | 69.2
86 | Cc1ccc(C)c(OCc2nnc(NC(=O)c3ccc4c(c3)OCO4)s2)c1 | 6.85
87 | O=C1NC2(CCCCC2)NN1c1ccccc1 | 18.6
88 | O=C1NC2(CCC3(CC2)OCCO3)NN1c1ccccc1 | 14.8
89 | O=C(O)Cc1ccc(Oc2ncc(C(F)(F)F)cc2Cl)cc1 | -16.8
90 | O=C(CCCc1nc(-c2ccccc2)no1)Nc1cccnc1 | 34.2
91 | Cc1cccc(-c2noc(CCCC(=O)Nc3cccnc3)n2)c1 | 32.7
92 | O=[N+]([O-])c1ccc2ncnc(Nc3ccc4c(c3)OCCO4)c2c1 | 21.4
93 | Cc1c(C(=O)OCc2ccc(F)cc2)sc2nc3n(c(=O)c12)CCC3 | 29.2
94 | CCOC(=O)c1sc2nc3n(c(=O)c2c1C)CCC3 | 1.86
95 | COc1ccc(N2CCN(c3ccc(N)cc3C#N)CC2)cc1 | -1.74
96 | N#Cc1cc(N)ccc1Sc1ccccc1 | 9.77
97 | CS(=O)(=O)N(CC(=O)NCCC1=CCCCC1)c1ccc2c(c1)OCO2 | -1.16
98 | COc1ccc(-c2cc(C(=O)NCCN3CCOCC3)no2)cc1OC | -10.1
99 | CCCCC(=O)N1CCN(c2nc3ccc(F)cc3s2)CC1 | 50.8
100 | Cc1ccc(C)c2sc(N3CCN(C(=O)c4ccc([N+](=O)[O-])o4)CC3)nc12 | 77.8

Row | Compound | inhibition [%]
101 | Cc1ccc2sc(N3CCN(C(=O)c4ccc([N+](=O)[O-])o4)CC3)nc2c1C | 68.9
102 | O=C(c1ccccc1)N1CCN(c2nc3ccc([N+](=O)[O-])cc3s2)CC1 | 24.5
103 | Cc1ccc(OCCC(=O)OCC(=O)NCc2ccccc2)cc1 | 30.8
104 | CC1(C(=O)CSc2ncn[nH]2)CCC(=O)O1 (configuration not stated) | -3.75
105 | O=C(NC1CCCCC1)c1cc2ccccc2cc1O | 30.4
106 | O=C(NC1CC1)c1cc2ccccc2o1 | 6.17
107 | CC(NC(=O)Cn1cnnn1)C12CC3CC(CC(C3)C1)C2 (configuration not stated) | 2.51
108 | CCn1cc(C(=O)NC(C)C2CC3CCC2C3)cn1 (configuration not stated) | 78.4
109 | Cc1ccc(C2NC(=O)c3ccccc3O2)cc1 (configuration not stated) | 9.75
110 | COc1ccc(NS(=O)(=O)c2ccc(N3CCCCC3)c(NC(=O)C(C)NC(N)=O)c2)cc1 (configuration not stated) | 17.6
111 | CC/C(=N\NS(=O)(=O)c1ccc(C)cc1)c1ccco1 | -13.4
112 | COc1ccccc1OCCOCCN1CCCC1 | -3.17
113 | COc1ccccc1OCCCCN1CCCCC1 | 7.51
114 | COc1ccc(CC(=O)NC(C)(C)C)cc1S(=O)(=O)N1CCOCC1 | -3.56
115 | O=C(c1ccccc1[N+](=O)[O-])N1CCc2ccccc2C1 | -4.71
116 | O=C(c1ccc([N+](=O)[O-])cc1)N1CCc2ccccc2C1 | 39.6
117 | CC(=O)N1CCN(C(=O)c2cc3ccccc3o2)CC1 | 2.82
118 | O=C(c1ccc([N+](=O)[O-])o1)N1CCCCCC1 | 56.6
119 | O=C(c1ccc([N+](=O)[O-])o1)N1CCOCC1 | 15.5
120 | O=C(c1ccccc1)N1CCN(C(=O)c2cc3ccccc3o2)CC1 | -6.53
121 | COc1cc2c(cc1OC)CN(C(=O)c1ccc(OC)c([N+](=O)[O-])c1)CC2 | 2.12
122 | COc1cc2c(cc1OC)CN(C(=O)c1ccc(Br)o1)CC2 | -1.97
